Rv3671c protease: Rv3671c (M. tuberculosis) protease inhibition; inhibition, % at 5.96 µM; 0.048% of 320,000 active; in the data active means inhibition above about 38%;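 further: extracellular domain of Rv3671c used as enzyme; 0% = enzyme with DMSO and 100% = no enzyme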
Mtb FBA inh: inhibitors of M. tuberculosis fructose-bisphosphate aldolase; P9WQA3; purified M. tuberculosis FBA, fluorescence read-out; inhibition, % at 1 µM; 2.3% of 360,000 active; AID 588726; in the data active means inhibition above about 27%;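 further: 0% = vehicle and 100% = reference inhibitor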
Target sequence (P9WQA3 whole entry, looked up): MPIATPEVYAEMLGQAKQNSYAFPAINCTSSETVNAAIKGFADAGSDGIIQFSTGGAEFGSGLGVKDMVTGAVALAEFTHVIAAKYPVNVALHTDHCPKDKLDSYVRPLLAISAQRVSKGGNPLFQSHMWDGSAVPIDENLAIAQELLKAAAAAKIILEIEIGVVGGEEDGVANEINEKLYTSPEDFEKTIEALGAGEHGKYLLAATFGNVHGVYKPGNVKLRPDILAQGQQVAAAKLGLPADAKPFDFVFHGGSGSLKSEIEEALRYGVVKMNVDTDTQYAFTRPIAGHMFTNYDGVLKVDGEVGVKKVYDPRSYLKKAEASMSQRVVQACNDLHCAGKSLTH
FadD28 binding: inhibitors of Mycobacterium tuberculosis FadD28 bisubstrate binding; FadD28 bisubstrate probe binding, fluorescence polarization; inhibition, % at 12.5 µM; 0.22% of 360,000 active; AID 588549; in the data active means inhibition above about 8.5%, passing the limit was not always enough; inconclusive means no clear call, values can overlap the other calls
GDH-TPI inh: GDH-TPI coupled enzyme inhibition counter-screen; AID 588335; 1.2% of 360,000 active; inhibition, % at 4.8 µM; GDH-TPI coupled enzyme counterscreen, NADH absorbance; in the data active means inhibition above about 30%;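 further: 0% = DMSO wells and 100% = wells lacking the enzyme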
Mtb bLac sens: beta-lactam sensitization of Mtb H37Rv. M. tuberculosis H37Rv growth with meropenem, percent inhibition. 0.27% of 330,000 active. inhibition, % at 25 µM; call rule not given here;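 further: growth measured after seven days incubation then overnight dye step; 0% = bacteria only wells and 100% = bacteria with antibiotic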
Mtb UGM inh: Mtb UDP-galactopyranose mutase inhibition | purified UGM, fluorescence polarization probe displacement | inhibition, % at 10 µM | 0.06% of 320,000 active | AID 504406; in the data active means inhibition above about 10%, passing the limit was not always enough; inconclusive means no clear call, values can overlap the other calls
* hit, by the source's call; u = inconclusive; x = no result shown; + = active, no number. This is a sample that favours compounds with a hit; in the whole collection about 3.7% have one here.

SMILES	Rv3671c protease	Mtb FBA inh	FadD28 binding	GDH-TPI inh	Mtb bLac sens	Mtb UGM inh
C#CCn1c2ccccc2c(=O)n1C(C)C	x	121*	1	x	x	x
COc1ccc(/C=C/C(=O)NNc2cc(=O)n(C)c(=O)n2C)cc1OC	-18	11	-2	34*	1	-1
CCOc1ccc(OCCNC(=O)c2ccc3c(c2)nnn3CC)cc1	3	2	x	3	-2	-7
Cn1nc(NC(=O)C(F)(F)F)c2ncc(-c3ccccc3)nc21	x	6	-1	32*	x	x
Cn1c(=O)c2cc(NC(=O)CCc3ccccc3)ccc2n1Cc1cccc(C(F)(F)F)c1	x	127*	-3	15	x	x
CC(C)=CCn1c2ccc(NC(=O)Nc3ccc(N(C)C)cc3)cc2c(=O)n1C	x	3	-2	4	x	x
CCCOc1ccc2[nH]c(C(=O)N/N=C/c3cc(OC)c(OC)c(OC)c3)cc2c1	-18	4	-5	30	8	0
COc1ccc(COc2ccc3ccc(=O)oc3c2)cc1	4	6	x	11	9	-1
CC(=O)c1ccc(NC(=S)NCCc2cccc(Cl)c2)cc1	-10	1	-4	6	3	1
Cc1cc(=O)oc2cc(O[C@@H]3O[C@H](CO)[C@H](O)[C@H](O)[C@H]3O)ccc12	-7	7	1	6	-7	3
CC1CCCC(C)N1C(=C(Cl)Cl)C(=C1SCCS1)[N+](=O)[O-] (configuration not stated)	9	-1	16*	8	0	1
Cc1c(CC(=O)NCC(=O)O)c(=O)oc2cc3c(cc12)CCC(C)(C)O3	-9	+	0	30	-7	1
CN(C)C(=S)c1ccccc1	-1	2	-1	2	-6	3
CN(C)c1ccc(CNC(=O)C2(C)Cc3c(-c4ccccc4)ccnc3O2)cc1 (configuration not stated)	x	-3	-4	-7	x	x
CCN(/N=C/c1ccc(Cl)cc1)c1cc(=O)n(C)c(=O)[nH]1	1	0	-2	51*	-2	2
CCc1nnc(N/N=C/c2cc(Br)c(O)cc2O)n1N	-60	-2	1	24	3	2
O=C(O)c1cc(Br)ccc1NN=C1CCCCC1	9	2	12*	18	6	x
Cc1c(C(=O)OCC(=O)N2CC(C)OC(C)C2)oc2ccc(Br)cc12 (configuration not stated)	-1	-3	-1	11	-2	0
O=C(CN1CCCC1)N/N=C/c1ccc(-c2cccc(Cl)c2)o1	10	0	-10	32*	73	0
CCOc1ccc2oc(-c3ccccc3)c(C(=O)O)c2c1	6	+	-2	6	-3	2
CC(=O)Nc1ccc(/C(C)=N/NC(=O)c2ccc(COc3ccccc3Cl)o2)cc1	-3	3	-2	31*	4	2
C[C@H](CO)N1C[C@H](C)[C@H](CN(C)Cc2cccc(F)c2)Oc2ncc(Br)cc2C1=O	x	-2	-2	-4	x	x
CSC[C@H](NC(=O)COc1cc2c(c3oc(=O)c(C)c(C)c13)CCC(C)(C)O2)C(=O)O	6	+	-3	15	4	-1
CCOP(=O)(OCC)c1nc(-c2ccccc2)oc1N1CCCCC1	-12	+	-2	1	-1	1
O=C(NC1CC1)c1ccc(CSCc2ccc(Cl)cc2)o1	x	1	-3	4	x	x
SMILES	Rv3671c protease	Mtb FBA inh	FadD28 binding	GDH-TPI inh	Mtb bLac sens	Mtb UGM inh
COc1ccc(/C=N/NC(=O)CSCc2ccc([N+](=O)[O-])cc2)cc1OC	8	0	-1	41*	-12	0
O=C(CNC1CCCCC1)Nc1ccc(Cl)cc1	0	-1	0	2	4	2
COc1cc(NS(=O)(=O)c2ccc(NC(C)=O)cc2)nc(OC)n1	10	1	-2	-4	-4	0
O=C(COC(=O)CNC(=O)c1ccc(Cl)cc1)Nc1ccc(Cl)cn1	-12	3	0	8	-6	2
COc1cccc2c1C(=O)c1c(O)c3c(c(O)c1C2=O)CC(O)(C(C)=O)CC3OC1CC(O)C(O)C(C)O1 (configuration not stated)	x	-7	66*	10	x	x
Cn1cccc1/C=N/NC(=O)c1cc(-c2cccs2)nc2ccccc12	-1	19	-2	31*	-11	4
CC1(C(=O)Nc2ccc3c(c2)OCCO3)CCC(=O)N1CCc1c[nH]c2ccccc12 (configuration not stated)	x	2	0	x	x	x
Cc1c(-c2ccccc2)nc2ccccc2c1C(=O)Oc1ccc([N+](=O)[O-])cc1	-5	0	-3	13	22	0
